The results in this text go back to PubChem BioAssay (NCATS).

Experiment [1] in a line: qHTS for Inhibitors of the Functional Ribonucleoprotein Complex (vRNP) of Lassa (LASV) Arenavirus: LASV Primary Screen - GLuc reporter signal (AID 1347082; calls by dose curve; tested in HEK293 reporter line; note: series mostly up to about 57 µM; % is set by controls: 0 for no effect and ±100 for the full control effect; nearly all actives have a fitted effect of over 60% in size). In general terms: Quantitative high-throughput screening tests each substance at several concentrations.
Experiment [2] is described as follows: qHTS for Inhibitors of the Functional Ribonucleoprotein Complex (vRNP) of Lassa (LASV) Arenavirus: Viability assay - alamar blue signal for LASV Primary Screen (AID 1347083; calls by dose curve; tested in HEK293 reporter line; note: series mostly up to about 57 µM; % is set by controls: 0 for no effect and ±100 for the full control effect; nearly all actives have a fitted effect of over 80% in size).
Experiment [3] can be described thus: qHTS for Inhibitors of the Functional Ribonucleoprotein Complex (vRNP) of Lymphocytic Choriomeningitis Arenaviruses (LCMV): Viability assay - alamar blue signal for LCMV Primary Screen (AID 1347085; calls by dose curve; tested in HEK293 reporter line; note: series mostly up to about 57 µM; % is set by controls: 0 for no effect and ±100 for the full control effect; nearly all actives have a fitted effect of over 80% in size).
The target in experiment [4] is Nucleoprotein (Lymphocytic choriomeningitis virus (strain Armstrong)) (UniProt P09992). Briefly: qHTS for Inhibitors of the Functional Ribonucleoprotein Complex (vRNP) of Lymphocytic Choriomeningitis Arenaviruses (LCMV): LCMV Primary Screen - GLuc reporter signal (AID 1347086; calls by dose curve; note: series mostly up to about 57 µM; % is set by controls: 0 for no effect and ±100 for the full control effect; nearly all actives have a fitted effect of over 70% in size).
Sequence of Nucleoprotein (Lymphocytic choriomeningitis virus (strain Armstrong)) (P09992 whole entry, looked up): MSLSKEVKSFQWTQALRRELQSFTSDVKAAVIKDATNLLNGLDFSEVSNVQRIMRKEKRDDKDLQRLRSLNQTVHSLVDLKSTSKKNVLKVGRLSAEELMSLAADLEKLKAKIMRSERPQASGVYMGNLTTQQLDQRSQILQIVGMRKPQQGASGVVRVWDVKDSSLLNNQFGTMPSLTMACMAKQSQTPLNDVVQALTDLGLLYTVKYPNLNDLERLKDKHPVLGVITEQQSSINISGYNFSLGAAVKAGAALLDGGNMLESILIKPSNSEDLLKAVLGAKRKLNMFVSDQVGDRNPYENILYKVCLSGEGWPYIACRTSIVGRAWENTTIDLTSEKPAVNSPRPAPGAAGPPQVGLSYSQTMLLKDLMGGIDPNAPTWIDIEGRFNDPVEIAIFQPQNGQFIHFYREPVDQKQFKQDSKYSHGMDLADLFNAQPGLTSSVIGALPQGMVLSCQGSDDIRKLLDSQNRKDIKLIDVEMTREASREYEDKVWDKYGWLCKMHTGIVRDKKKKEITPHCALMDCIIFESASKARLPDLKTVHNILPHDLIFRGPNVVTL
The target of experiment [5] is Nuclear receptor subfamily 1 group I member 3 (Homo sapiens) (UniProt Q14994). Briefly: Primary qHTS for antagonist of constitutive androstane receptor (CAR) against the NCATS DSHEA and TCM libraries (AID 1794836).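 Note: HepG2 cells stably expressing hCAR with CYP2B6 luciferase reporter stimulated by CITCO; series mostly up to about 40 µM.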 In outline:
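Antagonist mode: CAR reporter luminescence (ONE-Glo) in HepG2-CYP2B6-hCAR cells stimulated with 48 uM CITCO (final) over 24 h at 37 C, compounds titrated; viability read first by CellTiter-Fluor fluorescence.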

Experiment [6] is described as follows: Validation screen for inhibitors of Lassa infection (AID 463096; calls by dose curve; note: % is set by controls: 0 for no effect and ±100 for the full control effect).
Experiment [7] in a line: qHTS for differential inhibitors of proliferation of Plasmodium falciparum line 7G8 (AID 1815).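 Note: potency is the fitted concentration of half-maximal effect; parasite growth measured after three days of incubation.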
The nature of experiment [8]: qHTS for differential inhibitors of proliferation of Plasmodium falciparum line GB4 (AID 1816).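 Note: potency is the fitted concentration of half-maximal effect; parasite growth measured after 72 h incubation.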 Particulars: Potency: Plasmodium falciparum GB4 proliferation inhibition.
The nature of experiment [9]: qHTS for differential inhibitors of proliferation of Plasmodium falciparum line 3D7 (AID 1876). Note: potency is the fitted concentration of half-maximal effect.
Experiment [10] in a line: qHTS for differential inhibitors of proliferation of Plasmodium falciparum line D10 (AID 1877).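 Note: potency is the fitted concentration of half-maximal effect; parasites grown with compound for 72 h before DNA staining.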
Experiment [11] is described as follows: qHTS for differential inhibitors of proliferation of Plasmodium falciparum line Dd2 (AID 1882). Note: potency is the fitted concentration of half-maximal effect; nearly all actives have a fitted effect of over 65% in size. Particulars: Potency: Plasmodium falciparum Dd2 proliferation inhibition. In outline: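 SYBR Green I DNA fluorescence read-out, ex 485/em 535 nm. Signals were normalized to 0.29 uM artemisinin and DMSO wells, then corrected using vehicle-only plates flanking each stack. Parasite growth ran 72 h in erythrocytes before lysis.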

Experiment [12] is described as follows: qHTS for differential inhibitors of proliferation of Plasmodium falciparum line W2 (AID 1883).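 Note: potency is the fitted concentration of half-maximal effect; parasites grown with compound for 72 h before lysis and staining.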 The conditions noted are these: Potency: Plasmodium falciparum W2 proliferation inhibition.
Experiment [13] is described as follows: qHTS for differential inhibitors of proliferation of Plasmodium falciparum line HB3 (AID 1886).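 Note: potency is the fitted concentration of half-maximal effect; parasites grown with compound for 72 h before SYBR Green readout.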 Particulars: Potency: Plasmodium falciparum HB3 proliferation inhibition.
A short description of experiment [14]: Inducers of the Endoplasmic Reticulum Stress Response (ERSR) in human glioma: Validation (AID 504836). Note: 0% is about no effect. The method in brief:
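ERSR induction read as luciferase luminescence (Bright-Glo, 10 min at room temperature) in stably transfected human U87-MG glioma cells exposed to compounds for 16 h, using GRP78 as sensor.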

The target in experiment [15] is Alpha-galactosidase (Coffea arabica) (UniProt Q42656). Briefly: Counterscreen for Glucocerebrosidase Inhibitors: qHTS Assay for Coffee Bean alpha-Galactosidase at pH 4.5 (AID 957).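 Note: series mostly up to about 77 µM; plate controls were enzyme alone for no effect and no enzyme for full effect.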 In outline: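 AC50 values derive from Hill-equation modeling of concentration-response data, normalized to no-enzyme and full-activity controls. The pH 4.5 citrate assay used 2 nM coffee bean enzyme and 80 uM fluorogenic substrate for 20 min.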
Sequence of Alpha-galactosidase (Coffea arabica) (Q42656 whole entry, looked up): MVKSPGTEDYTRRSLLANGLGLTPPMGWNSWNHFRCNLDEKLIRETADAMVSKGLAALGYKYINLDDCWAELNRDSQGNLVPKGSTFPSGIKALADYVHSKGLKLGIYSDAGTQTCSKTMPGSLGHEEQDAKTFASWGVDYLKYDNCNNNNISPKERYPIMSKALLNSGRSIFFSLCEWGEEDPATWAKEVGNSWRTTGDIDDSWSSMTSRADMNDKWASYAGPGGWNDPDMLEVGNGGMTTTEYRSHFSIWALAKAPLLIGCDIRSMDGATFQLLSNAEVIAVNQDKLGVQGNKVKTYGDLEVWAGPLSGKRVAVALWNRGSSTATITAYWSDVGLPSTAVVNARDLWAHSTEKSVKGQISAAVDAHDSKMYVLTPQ
Background: The purpose of a counterscreen is to sort out artefacts and off-target activity.

Experiment [16] shares this target. Kind of experiment: Counterscreen for Glucocerebrosidase Inhibitors: qHTS Assay for Coffee Bean alpha-Galactosidase at pH 5.9 (AID 998).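 Note: plate controls were uninhibited enzyme for no effect and no-enzyme basal signal for full effect.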 In outline: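 Compounds were titrated from 0.7 nM to 77 uM against green coffee bean alpha-galactosidase (2 nM) using 80 uM fluorogenic 4-methylumbelliferyl substrate. After 20 min at room temperature, reactions were stopped at pH 10 and read by fluorescence.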

Experiment [17] addresses Thioredoxin reductase 1, cytoplasmic (Rattus norvegicus) (UniProt O89049). Briefly: qHTS Assay for Substrates of Mammalian Selenoprotein Thioredoxin Reductase 1 (TrxR1) (AID 488772).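 Note: NADPH fluorescence in the first read after selenite addition and not the 8 min delta; series mostly up to about 57 µM; 0% is about no effect; a drop in NADPH fluorescence below the no-compound background marks a TrxR1 substrate.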 The method in brief:
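Quantitative HTS in Tris-HCl buffer at pH 7.5 with EDTA and Tween-20, using rat TrxR1, 400 uM NADPH and 400 uM selenite (final). A fall in initial NADPH fluorescence relative to background marked substrate behaviour.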

Experiment [18] shares this target. Briefly: qHTS Assay for Inhibitors of Mammalian Selenoprotein Thioredoxin Reductase 1 (TrxR1) (AID 488773).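 Note: drop in NADPH fluorescence over an 8 min run after selenite addition; series mostly up to about 57 µM; % is set by controls: 0 for no effect and ±100 for the full control effect; nearly all actives have a fitted effect of over 40% in size.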 The conditions noted are these: Potency: inhibition. In outline: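 Steps: enzyme (90 nM) plus NADPH (400 uM final), 5 min at ~22 deg C; compound added, 15 min; selenite (400 uM final) added; fluorescence followed for 8 min. Concentration-response curves derived from the normalized delta values.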

For experiment [19], the target named is Chromobox protein homolog 1 (Homo sapiens) (UniProt P83916). Kind of experiment: qHTS Validation Assay for Inhibitors of HP1-beta Chromodomain Interactions with Methylated Histone Tails (AID 488953). Note: potency is the fitted concentration of half-maximal effect; nearly all actives have a fitted effect of over 50% in size. In outline:
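Measured as loss of AlphaScreen luminescence from streptavidin donor and nickel acceptor beads (10 ug/mL final) bridging HP1-beta and biotin-H3(1-18)K9me3, each 50 nM. Compounds met the preassembled complex for 30 min at RT.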

Experiment [20] is described as follows: Nrf2 qHTS screen for inhibitors: Validation (AID 493153; active = well fitted inhibition curve with a large enough effect in the main read-out, with a control signal flat, not every such curve was filed as active). The conditions noted are these: Potency: luciferase luminescence; viability change: measured here: cytotoxicity max response. In outline:
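Dose-response validation uses reporter A549 cells with firefly luciferase under an antioxidant response element. Compounds stay on cells 18-24 h at 37°C, and luminescence indicates Nrf2-driven transcription.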

Results filed as inconclusive are left out. Calls of active or inactive are those of the source. Unless noted, calls come from the whole dose curve; as a rule, active = well fitted curve in the direction sought with a large enough effect; inconclusive = small, poorly fitted or top-dose-only effect, or another doubt; inactive = no such curve, though single readings can be large; an effect the other way counts as inactive or inconclusive.

Sequence of Thioredoxin reductase 1, cytoplasmic (Rattus norvegicus) (O89049 whole entry, looked up): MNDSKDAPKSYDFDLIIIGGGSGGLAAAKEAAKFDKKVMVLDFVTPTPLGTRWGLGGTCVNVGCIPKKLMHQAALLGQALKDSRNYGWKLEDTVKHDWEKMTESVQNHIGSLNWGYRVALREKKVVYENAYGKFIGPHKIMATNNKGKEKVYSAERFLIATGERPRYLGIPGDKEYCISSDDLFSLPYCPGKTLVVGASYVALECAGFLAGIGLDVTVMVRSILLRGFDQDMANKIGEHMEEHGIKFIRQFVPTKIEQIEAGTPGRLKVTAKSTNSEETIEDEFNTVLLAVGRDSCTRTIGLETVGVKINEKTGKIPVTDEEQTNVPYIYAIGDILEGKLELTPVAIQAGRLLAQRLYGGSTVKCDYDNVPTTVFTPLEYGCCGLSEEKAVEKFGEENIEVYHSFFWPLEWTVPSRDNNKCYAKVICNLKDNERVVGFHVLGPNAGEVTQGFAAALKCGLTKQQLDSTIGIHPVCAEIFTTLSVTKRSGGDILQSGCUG
Sequence of Nuclear receptor subfamily 1 group I member 3 (Homo sapiens) (Q14994 whole entry, looked up): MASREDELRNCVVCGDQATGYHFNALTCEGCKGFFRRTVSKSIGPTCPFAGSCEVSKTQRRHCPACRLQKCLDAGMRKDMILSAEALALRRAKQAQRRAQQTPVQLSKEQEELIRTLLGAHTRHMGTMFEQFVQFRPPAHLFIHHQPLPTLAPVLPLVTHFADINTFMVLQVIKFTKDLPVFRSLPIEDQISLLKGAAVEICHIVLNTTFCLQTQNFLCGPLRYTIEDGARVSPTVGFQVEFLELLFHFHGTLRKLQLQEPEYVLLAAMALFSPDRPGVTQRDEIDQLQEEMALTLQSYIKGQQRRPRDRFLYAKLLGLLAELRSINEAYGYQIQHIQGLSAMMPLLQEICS
Sequence of Chromobox protein homolog 1 (Homo sapiens) (P83916 whole entry, looked up): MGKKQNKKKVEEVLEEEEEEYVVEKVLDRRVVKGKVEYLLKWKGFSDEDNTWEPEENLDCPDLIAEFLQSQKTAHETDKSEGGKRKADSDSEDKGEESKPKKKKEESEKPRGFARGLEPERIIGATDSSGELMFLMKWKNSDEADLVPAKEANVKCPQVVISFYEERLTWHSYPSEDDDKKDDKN

For `CC(=O)OC/C=C/c1ccccc1`, the Potency result in experiment [1], in experiment [2], in experiment [3], in [4] and in [5] was “inactive” each time.
Regarding `CCCCOc1cc(CC2CNC(=O)N2)ccc1OC` (stereo unspecified), the Potency entry in experiment [6], in [1], in [2], in experiment [3] and in experiment [4] was “inactive” throughout.
In the case of `CCCCCCCCCC[Si](C)(C)CCC(=O)NC(Cc1ccc(C)cc1)c1ccccc1` (stereo unspecified), the Potency is 3.55 µM (active) in experiment [7]; 2.24 µM (active) in experiment [8]; 2.82 µM (active) in experiment [9]; 3.55 µM (active) in experiment [10]; 5.01 µM (active) in experiment [11]; 3.16 µM (active) in [12]. Besides, in experiment [13], the Potency was 2.82 µM (active). The Potency entry in experiment [6], in [1], in [2], in [3] and in [4] was “inactive” each time. Besides, the outcome in [14] was inactive.
In the case of `Nc1nc2[nH]c(=O)cnc2c(=O)[nH]1`, the compound was called inactive in experiment [15], in experiment [16], in [17] and in [14]. The Potency entry in [6], in experiment [18], in experiment [20], in [1], in experiment [2] and in [3] was “inactive” in each case. For the same compound, the Potency result in [4] is “inactive”. Further, the Potency in experiment [19] is 0.0095 µM (active). The viability change in experiment [20] was -3.53%.
As to `CCCCCC(=O)CC`, the Potency result in experiment [1], in [2], in experiment [3], in experiment [4] and in experiment [5] was “inactive” throughout.
Consider `C=CCN1CCc2c(cc(O)c(O)c2Cl)C(c2ccccc2)C1` (stereo unspecified), for which the Potency result in [6], in experiment [1], in [2], in [3] and in experiment [4] was “inactive” each time.
